Test results taken from PubChem BioAssay AID1566 (Sanford-Burnham Center for Chemical Genomics, 2009).
Screen size: about 290,000 compounds; about 1,800 (0.62%) were called active. The entries come from a sample that favours actives as a whole. A number with no mark means an inactive call. No stated cut-off is given here; in the data, active means inhibition above about 50%; inactive means the rest.

Experiment: NOD2 signaling inhibitors, cell-based, luminescence, uHTS, HEK293 (AID 1566)
Settings: HEK293 NOD2/NF-kB luciferase reporter, at 4 µM, hits give high values

In order of falling inhibition:
1. COc1cc(NC(=O)c2cc3ccccc3cc2OC)ccc1NC(=O)c1cccs1  45.8%
2. COc1cccc(CN2C(=O)C(C)N(C(=O)c3c(F)cccc3F)c3ccccc32)c1 (stereo unspecified)  45.6%
3. COc1ccc(CN(C)S(=O)(=O)c2nnc(NC(=O)c3cccc(F)c3)s2)cc1OC  44.4%
4. COc1ccc(CN(C)S(=O)(=O)c2nnc(NC(=O)c3cccc(OC)c3)s2)cc1  29.7%
5. Cc1ccc(S(=O)(=O)Nc2ccc3nc(C)sc3c2)cc1  29.3%
6. Cc1csc2c(=O)sc(NC(=O)c3cccs3)nc12  25.6%
7. Cc1nc(SCC(=O)N2CCCCC2)c2c(C)c(C)sc2n1  22.8%
8. CC(C)C(NC(=O)C(NC(=O)C1O[C@@H]2OC(C)(C)O[C@@H]2[C@H]2OC(C)(C)O[C@@H]12)C(C)C)C(=O)O (stereo partly specified)  20%
9. CCOCCCNCc1cc(Br)ccc1OCc1ccccc1  19%
10. CCn1c(SCC(=O)N2CCc3ccccc3C2)nc2sc(C)c(C)c2c1=O  17.7%
11. COc1ccccc1OCC(=O)N1CCCC(Nc2ccc(C)c(C)c2)C1 (stereo unspecified)  16.3%
12. CC1(C)CC(=O)C=C(C(=O)N2CCCC(C(=O)c3cccc(C(F)(F)F)c3)C2)O1 (stereo unspecified)  15.7%
13. C=CCn1c(-c2cccn(Cc3ccccc3)c2=O)n[nH]c1=S  15.3%
14. Cn1c(NC2CCCCC2)cc(=O)n(C)c1=O  15.2%
15. O=C(c1ccc(Oc2ccc([N+](=O)[O-])cc2Cl)cc1)N1CCCC1  15.1%
16. Cc1cc(C)c(S(=O)(=O)N2CCCOC2CNC(=O)C(=O)NCc2ccco2)c(C)c1 (stereo unspecified)  15%
17. CC(C)(C)C1=CC(=O)C(N2CCOCC2)=CC1=O  14.9%
18. CCS(=O)(=O)N1CCN(C(=O)c2cccc(OC)c2)CC1  14.1%
19. CC1C(=O)N(Cc2ccccc2)c2ccccc2N1C(=O)c1ccccc1 (stereo unspecified)  13.9%
20. Cc1ccc(S(=O)(=O)Cc2ccc(C(=O)N3CCN(c4cccc(C)c4C)CC3)o2)cc1  13.8%
21. CNC(=O)N(O)C1N(/N=C/c2cc(Br)ccc2O)C(=S)SC1(C)C (stereo unspecified)  13.6%
22. Cc1nc(N2CCN(C(=O)CCC(=O)O)CC2)c2c(C)c(C)sc2n1  13.1%
23. C=CCn1c(-c2cccn(Cc3cccc(Cl)c3)c2=O)n[nH]c1=S  12.9%
24. CC1=C(C)C(=O)C(N2CCOCC2)=CC1=O  12.8%
25. Cc1nc2ccc(NS(=O)(=O)c3ccc(F)cc3)cc2s1  12.4%
26. COc1ccc(-n2c(C)cc(C(=O)COC(=O)c3cc(NC(=O)c4cccs4)c(OC)c(OC)c3)c2C)cc1  12.4%
27. C#Cc1ccc([C@@H]2C=C(C(=O)Nc3ccccc3)O[C@H](OCC)[C@H]2CCCO)cc1  11.4%
28. O=C(CCc1n[nH]c(=O)[nH]c1=O)N/N=C/c1ccco1  11.3%
29. CC(=O)c1c(C)[nH]c(C(=O)OCC(=O)Nc2ccc([N+](=O)[O-])cc2Cl)c1C  11%
30. N#Cc1cc(-c2ccccc2)nc(Oc2ccccc2)n1  10.8%
31. CC1=C(C(=O)OCc2ccccc2)C(c2cccc([N+](=O)[O-])c2)NC(=O)N1CCCCCC(=O)O (stereo unspecified)  10.6%
32. Cc1ccccc1S(=O)(=O)Cc1ccc(C(=O)N2CCN(c3ccccc3F)CC2)o1  10.3%
33. COc1ccccc1OCC(=O)NC1CCCCCC1  10.3%
34. CCCCC(CC)CNC(=O)c1cc2ccccc2c(=O)o1 (stereo unspecified)  9.7%
35. CC(C)(C(N)=O)N1CCN(c2ncc(C(F)(F)F)cc2Cl)CC1  9.3%
36. O=C(COc1ccc2c3c(c(=O)oc2c1)CCCC3)N[C@@H](Cc1ccccc1)C(=O)O  9.1%
37. COc1cc(NC(=O)c2cccs2)c(C(=O)OCC(=O)c2cc(C)n(-c3ccc(F)cc3)c2C)cc1OC  9.1%
38. CCc1cc(=O)oc2cc(C)cc(OCC(=O)C(C)(C)C)c12  8.9%
39. CCC(=O)N1CCN(c2nc(C)nc3sc(C)c(C)c23)CC1  8.8%
40. O=C1CCN(Cc2ccc([N+](=O)[O-])cc2)CCN1[C@H](CO)c1ccccc1  8.7%
41. Cc1ccc(C(=O)NNC(=O)c2ccc(NC(=O)C(C)(C)C)cc2)cc1  8.3%
42. CC(=O)c1sc(NC(=O)C(C)C)nc1C  8.3%
43. CCC(=O)N1CCN(c2ccc(NC(=S)NC(=O)COc3ccccc3)cc2)CC1  8.2%
44. Cc1ccc(CNC(=O)c2ccc(NC(=O)C3=CSCCO3)cc2)cc1  8.2%
45. Cc1onc(-c2ccccc2Cl)c1C(=O)N1CCCCC1C(=O)O (stereo unspecified)  8%
46. Brc1cc(Br)c2nc3c(cc2c1)CCC3  7.6%
47. COC(=O)CNc1nc(C2CC2)nc2c1nnn2Cc1ccccc1Cl  7.3%
48. COC(=O)c1ccc(OCC2c3cc(OC)c(OC)cc3CCN2C(C)=O)cc1 (stereo unspecified)  6.9%
49. COc1cc2cc(Br)cc(Br)c2nc1C  5.9%
50. CC(=O)c1c(C)[nH]c(C(=O)OCC(=O)Nc2cc(Cl)ccc2[N+](=O)[O-])c1C  5.7%
51. Cc1cc2cc(CNC(=S)Nc3ccc(OC(F)F)cc3)ccc2[nH]1  4.6%
52. OCCNc1nc(C2CC2)nc2c1nnn2Cc1ccccc1Cl  3.7%
53. CC(NC(=O)C1CCCO1)c1ccccc1 (stereo unspecified)  3.6%
54. CC(=O)N1CCN(c2ccc(NC(=O)c3ccc(C(C)(C)C)cc3)cc2)CC1  3.5%
55. COc1cc2c(cc1OC)C(COc1ccc(F)cc1)N(C(C)=O)CC2 (stereo unspecified)  2.4%
56. O=C(NNC(=O)c1ccc[nH]1)Nc1cc(Cl)cc(Cl)c1  2.1%
57. O=C(NC1CCCc2ccccc21)c1ccc([N+](=O)[O-])cc1 (stereo unspecified)  1.7%
58. CC(C(=O)Nc1cc([N+](=O)[O-])ccc1Cl)N1CCN(c2ccc(O)cc2)CC1 (stereo unspecified)  1.4%
59. COc1ccc(Cl)cc1NC(=S)Nc1ccccc1C  0.6%
60. CNC(=S)NC1CC2CCC(C1)N2Cc1ccccc1 (stereo unspecified)  0.2%
61. CCCCn1c(N)c(N(CC(C)C)C(=O)c2cccc(S(=O)(=O)N3CCCCCC3)c2)c(=O)[nH]c1=O  0.1%
62. CCC(CC)N1CCN(S(=O)(=O)c2ccc(OC)cc2)CC1  -0.3%
63. O=C(CCNS(=O)(=O)c1ccc(Br)cc1)NCCc1ccc(Cl)cc1  -1.7%
64. O=C(NNc1ccc(F)cc1)c1c(F)cccc1Cl  -2.7%
65. CCOC(=O)c1c(C)[nH]c(C)c1C(=O)CSc1nc2ccccc2c(=O)n1-c1ccc(F)cc1  -3.4%
66. COc1ccc(NC(=O)c2ccc3c(c2)C(=O)N(Cc2cccnc2)C3=O)c(OC)c1  -3.5%
67. CS(=O)(=O)Nc1ccccc1C(=O)NCCSCc1ccccc1  -4.8%
68. COc1ccc(/C(N)=N/OC(=O)c2cccc([N+](=O)[O-])c2C)cc1OC  -8.3%
69. CCOc1ccc(N=C2NC(=O)S/C2=C\c2ccc(Cl)cc2)cc1  -11%
70. CNC(=O)C(=O)NCC1OCCN1S(=O)(=O)c1ccc(OC)c(OC)c1 (stereo unspecified)  -11.3%
71. CCOC(=O)c1c(C)[nH]c(C)c1C(=O)CSc1nc2ccccc2c(=O)n1-c1ccc(C)cc1  -12.1%
72. CC(=O)Nc1nc(C)c(C(C)=O)s1  -12.2%
73. CCOc1ccccc1-c1cc(C(=O)N/N=C/c2ccc(O)c(OC)c2)c2ccccc2n1  -16.4%
74. Cc1ccccc1NC(=O)C(C)Sc1nnc(-c2ccncc2)n1CC1CCCO1 (stereo unspecified)  -16.6%
75. CCOC(=O)Cc1csc(NS(=O)(=O)c2cc(Cl)ccc2Cl)n1  -18.2%
76. COc1ccc(NC(=O)c2cc3ccccc3cc2OC)cc1  -18.7%
77. CCCCc1c(C)c(C#N)c2nc3ccccc3n2c1NCCN(C)C  -20.8%
78. CCCCc1c(C)c(C#N)c2nc3ccccc3n2c1Cl  -34.2%
79. O=C(Nc1cccc([N+](=O)[O-])c1)Nc1ccc2c(c1)CCC2  -35.7%
80. Clc1ccc(/C=N/Nc2nnc(-c3ncc[nH]3)c3ccccc23)cc1  -40.1%
81. CSc1ccccc1OCc1cc(C(=O)N2CCSCC2)no1  -40.6%
82. COc1ccc(/C=N/Nc2nnc(-c3ncc[nH]3)c3ccccc23)cc1  -81.3%

In the case of `COc1cc2c(cc1OC)C(COc1ccc([N+](=O)[O-])cc1)N(C(C)=O)CC2` (stereo unspecified), the inhibition is reported as 60.6% (active).
In the case of `CN(C)S(=O)(=O)c1ccc(Nc2nc(C3CC3)nc3c2nnn3Cc2ccccc2Cl)cc1`, the inhibition is reported as 58.7% (active).
In the case of `CC(=O)c1c(C)[nH]c(C(=O)OCC(=O)Nc2ccc(Cl)cc2[N+](=O)[O-])c1C`, the inhibition is reported as 51% (active).
In the case of `COc1cc2ccccc2cc1C(=O)Nc1ccc(NC(=O)c2cccs2)cc1`, the inhibition is reported as 60.7% (active).
With `CC(=O)N1CCN(c2ccc(NC(=S)NC(=O)COc3ccc(C(C)(C)C)cc3)cc2)CC1` the inhibition was 68.1% (active).
For `CC(=O)c1sc(NC(=O)C2(F)C(F)(F)C(F)(F)C(F)(F)C(F)(F)C2(F)F)nc1C`, the inhibition was 55.2% (active).
In the case of `COc1cccc(CN2C(=O)C(C)N(C(=O)c3ccccc3)c3ccccc32)c1` (stereo unspecified), the inhibition is reported as 51% (active).
For `Oc1ccc2ccccc2c1/C=N/Nc1nnc(-c2ncc[nH]2)c2ccccc12`, the inhibition was 66.3% (active).
For `C=CCn1c(-c2cccn(Cc3ccc(Cl)cc3)c2=O)n[nH]c1=S`, the inhibition was 50.3% (active).
